One may read the inhibition as the drop in the measured response relative to a control, in per cent.

Screen size: about 1,400 compounds; about 380 (27%) were called active. The list shows a part of the results. Unmarked numbers belong to inactive results.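 How the source made its calls: active means mean inhibition above 50% across duplicate retests at 10 µM; inactive means the rest.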

This test can be described thus: inhibition of NALP1/ASC/caspase-1 reporter signal in yeast, confirmation, NALP1 inhibitor project, S. cerevisiae, luminescence, single concentration (AID 488841).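 Further: plate controls were DMSO in galactose medium for no effect and cells in plain SD medium for full effect.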 As to conditions: S. cerevisiae NALP1/ASC/Caspase-1 reporter, beta-gal luminescence; at 10 µM; hits give high values.
With `C1CCC(C(CC2CCCCN2)C2CCCCC2)CC1` (configuration not stated), the inhibition is 54.6% (active).
To `Cc1ccc(NC(=O)N(C2CCCCC2)C(C)c2cccnc2)cc1C` (configuration not stated) belongs 32.9%; to `Cc1ccc(Nc2nnc(SCC(=O)Nc3ccc(S(=O)(=O)N4CCOCC4)cc3)s2)cc1`, 18.2%; to `O=C(CN1C(=O)C2C3C=CC(C3)C2C1=O)NCCc1ccccc1` (configuration not stated), 24.9%.
To `Clc1ccc(OCCCNCc2ccccc2)c2ccccc12` belongs 49.3%; to `Cc1ccc(NC(=O)/C=C\C(=O)NCC(=O)O)cc1C`, 30.8%; to `CCOC(=O)C1=Nc2ccccc2C1=[N+]=[N-]`, 37.8%.
To `C=C(C)COc1ccc2c(CC)cc(=O)oc2c1C` belongs 63.1% (active); to `COc1ccccc1CN(Cc1nc2ccccc2c(=O)[nH]1)C(=O)Nc1ccccc1`, 36.4%.
Turning to `Cc1cc(Nc2ccccc2)nn1C(=O)c1ccccc1`, the inhibition is 44.5%.
The value for `Cc1ccc(N2C(=O)c3ccc(C(=O)O)cc3C2=O)cc1C` was 28.4%; that for `CCOC(=O)c1c(NC2OC(=O)c3c2ccc(OC)c3OC)sc(C(=O)OC(C)(C)C)c1C` (configuration not stated) was 57.5% (active); that for `Cn1c(=O)c([N+](=O)[O-])c(-n2cnc3ccccc32)c2ccccc21` was 37%.
The value for `CN(C)CCN(C(=O)/C=C/c1cccs1)c1nc2c(F)cc(F)cc2s1` was 51.6% (active).
The value for `Cn1c(=O)c2c(nc(Sc3ncccn3)n2Cc2ccccc2Cl)n(C)c1=O` was 29.4%.
Take `C/C(=N\NC(=O)Nc1ccccc1)c1ccccc1`: the inhibition is 47.1%.
The value for `COc1ccccc1OCC(=O)NCCSCc1ccc(Cl)cc1` was 56.6% (active); that for `Cc1oc(-c2ccccc2Cl)nc1CSc1nc2c(c(=O)[nH]1)CCC2` was 31.5%.
The value for `O=c1sc(Nc2ccccc2)nc2ccsc12` was 78.8% (active); that for `O=C(CCN1C(=O)c2ccccc2C1=O)N1CCN(C2c3ccccc3-c3ccccc32)CC1` was 18.4%; that for `COc1ccccc1NS(=O)(=O)c1ccc(NC(=O)Cc2cccs2)cc1` was 31.7%.
On to `CCc1oc2ccccc2c1C(=O)CCN1CCCCC1`, for which the inhibition was 37.6%.
Regarding `Cc1cc(C)cc(C(=O)OCC(=O)NCCNC(=O)COC(=O)c2cc(C)cc(C)c2)c1`, the inhibition was 31.4%.
To `CCCCOc1ccc(C(=O)CCN2CCCCC2)cc1` belongs 41.4%.
Take `CSc1nc(C)cc(OCCO)n1`: the inhibition was 27.2%.
To `COc1ccc(N2C(=O)C(Cl)=C(Nc3c(C)n(C)n(-c4ccccc4)c3=O)C2=O)cc1` belongs 36.8%.
To `Cc1ccc2sc(N(CCCN(C)C)C(=O)CCS(=O)(=O)c3ccccc3)nc2c1C` belongs 88.8% (active).
The value for `CCSc1ncc(/C=N/Nc2ccccc2)n1C` was 68.9% (active); that for `Cc1cccc(C(=O)NCc2ccc(S(N)(=O)=O)cc2)c1[N+](=O)[O-]` was 36.4%.
Turning to `COc1ccccc1N1CCN(C(=O)CSc2ncnc3scc(-c4ccccc4)c23)CC1`, the inhibition was 47.8%.
Regarding `O=C1/C(=C\c2cccnc2)CN(Cc2ccccc2)C/C1=C\c1cccnc1`, the inhibition is 22.2%.
The value for `CC1(C)CC(=O)c2cc(C(=O)O)c(=O)n(-c3ccccc3)c2C1` was 32%; that for `O=C(/C=C/c1ccc2c(c1)OCCCO2)c1ccccc1O` was 61.6% (active); that for `CC1=NN(c2ccc(C)cc2C)C(=O)C1C(c1cccc(O)c1)C1C(=O)N(c2ccc(C)cc2C)N=C1C` (configuration not stated) was 38%.
To `O=c1cc(CSc2ccc(Cl)cc2)[nH]c2[nH]n(-c3ccccc3)c(=O)c12` belongs 29.9%; to `Cc1c(N)c(C(C)(C)C)cc(C(C)(C)C)c1[N+](=O)[O-]`, 29.1%.
The value for `Nc1ccc(Oc2cccc(Oc3ccc(N)cc3)c2)cc1` was 50.5% (active).
As for `O=[N+]([O-])c1ccc2cn(-c3ccccc3)nc2c1`, the inhibition was 40.4%.
`CC1=CC(=O)C=C(C)C1=NOS(=O)(=O)c1ccccc1`: the inhibition is 53.9% (active).
For the compound `Cc1nc(NC(=O)/C=C/c2ccccc2)n[nH]1`, the inhibition is 40.7%.
To `Cc1cccc(C)c1OCCNC(=O)CCC(=O)c1ccccc1` belongs 33.9%; to `COc1ccc(N=c2cc(-c3ccc(OC)cc3)oc3ccccc23)cc1`, 49.6%; to `CS(=O)(=O)N1CCC(C(=O)Nc2ccc3c(c2)OCO3)CC1`, 30.6%.
The value for `CCOP(=O)(C1=C(O)C(=O)C(C(C)(C)C)=CC1=O)c1ccccc1` (configuration not stated) was 24.9%.
`CC1CCCC(NC(=O)C2CCN(S(=O)(=O)N3CCCCC3)CC2)C1C` (configuration not stated): the inhibition was 26.3%.
The value for `CC(C)c1ccc(CN2CCN(C(=O)CCl)CC2)cc1` was 39.5%; that for `COC(=O)c1ccccc1SC1CC(=O)N(c2cccc(C)c2)C1=O` (configuration not stated) was 34%.
On to `CS(=O)(=O)c1nc(-c2ccco2)cc(C(F)(F)F)n1`, for which the inhibition is 81.3% (active).
Consider `Cc1cc(Cl)c(OCCOCCN2CCC(C)CC2)c(Br)c1`, for which the inhibition is 44.9%.
For the compound `CCOCCCNCc1ccc(OCc2ccccc2Cl)cc1`, the inhibition was 49.2%.
The value for `CCOC(=O)COc1ccccc1/C=C\[N+](=O)[O-]` was 101% (active); that for `Cc1cccc(NC(=O)c2ccc(C3SCC(=O)N3CCc3ccccc3)cc2)c1C` (configuration not stated) was 48.8%; that for `C=C(C)C1CC=C(C)/C(=N/NC(=O)c2ccoc2C)C1` (configuration not stated) was 27.2%.
The value for `C=CCc1ccc(OCCCOc2ccc(C)cc2OC)c(OC)c1` was 30.9%; that for `CN1C(=O)CSc2ccc(NC(=O)N3CCN(c4ccccn4)CC3)cc21` was 24%; that for `O=[N+]([O-])c1ccc(N2CCCCC2)cc1` was 32.1%.
To `Cc1ccc(-c2nc3cnccn3c2Nc2c(C)cccc2C)o1` belongs 58.9% (active); to `CN(C)C(CNC(=O)CCCOc1ccccc1)c1ccco1` (configuration not stated), 30.6%; to `CCN(CC)c1ccc(/C=N/OC(C)C(=O)Nc2ccc(C)cc2)cc1` (configuration not stated), 41%.
Consider `CCCc1cc(C(=O)O)c2ccccc2n1`, for which the inhibition is 27.6%.
To `CSc1ccc(C(=O)C2CCCN(C(=O)c3ccc4c(c3)no[n+]4[O-])C2)cc1` (configuration not stated) belongs 18.6%.
The value for `CN(C)CCN(Cc1ccccc1)c1nccc(N(C)C)c1C#N` was 25.1%; that for `Cc1ccccc1-c1ccc(C(=O)Nc2cccc(F)c2)o1` was 52.9% (active).
To `C/C(=N\N1CCN(c2ccc(Cl)cc2)CC1)c1ccco1` belongs 23.6%; to `CCN(CC)CCN1C(=O)c2ccccc2NC1c1ccc(N(C)C)cc1` (configuration not stated), 25.7%; to `CCCc1cc(C(=O)Nc2ccc(F)cc2F)no1`, 36.5%.
On to `O=C(NC(N1CCOCC1)C(Cl)(Cl)Cl)c1ccc(Br)cc1` (configuration not stated), for which the inhibition is -17.9%.
To `COc1ccc(C(=O)/C=C/c2ccc(OC)c(CN3CCOCC3)c2)cc1` belongs 63.4% (active).
Consider `Cc1cc2ncn(/N=C/c3ccc([N+](=O)[O-])s3)c2cc1C`, for which the inhibition is 65.3% (active).
Turning to `COc1ccccc1NC(=O)Nc1ccc2c(c1)nnn2C`, the inhibition was 18.6%.
The value for `COCCN(CCOC)c1ncnc2c1cnn2-c1ccc(Cl)cc1` was 56.8% (active); that for `O=C(NCc1ccco1)c1cnn2c1NC(c1ccc(Br)cc1)CC2C(F)(F)F` (configuration not stated) was 50.6% (active).
In the case of `CCCCNC(=O)Nc1nnc(-c2ccc(Cl)cc2)o1`, the inhibition is 44.9%.
To `Cc1cc(C)cc(OCc2nnc(SCC(=O)OC(C)C)o2)c1` belongs 47%; to `COc1ccccc1C(C[N+](=O)[O-])c1c(N)n(C)c(=O)n(C)c1=O` (configuration not stated), 93.7% (active); to `CCOC(=O)c1ccccc1NC(=O)COc1cc(=O)n(CC)c2ccccc12`, 8%.
As for `Clc1ccc(N2CCN(c3cnc4ccccc4n3)CC2)cc1`, the inhibition was 37.4%.
The value for `COc1ccc(C(=O)NC(=S)Nc2ccccc2N2CCCCC2)cc1[N+](=O)[O-]` was 51.9% (active); that for `CCCOc1ccc(C(=O)c2nc3c(n2O)CCCCC3)cc1` was 22.7%; that for `CCOc1ccc(NC(=O)CSc2nnc(C)n2Cc2ccccc2)cc1` was 26.8%.
The value for `O=C(N/N=C/c1ccc2c(c1)OCO2)c1cccs1` was 51.4% (active); that for `O=C(CN1CCN(c2cccc(Cl)c2)CC1)Nc1ccc(S(=O)(=O)N2CCOCC2)cc1` was 35.4%.
As for `Cn1cc(C(=O)NCc2ccc(F)cc2)c(=O)c2cc(S(=O)(=O)N3CCCCC3)ccc21`, the inhibition was 32.6%.
To `CCOc1ccccc1C(=O)Nc1cnn(Cc2ccc(F)cc2)c1` belongs 57.7% (active); to `c1ccc(CC2CCN(c3nnnn3-c3ccccc3)CC2)cc1`, 26.4%; to `COc1ccc(/C=N\NC(=O)c2cc(OCC(F)(F)F)ccc2OCC(F)(F)F)cc1`, 25.5%.
To `Cc1ccc2oc(-c3ccc(NC(=O)c4cccnc4)cc3)nc2c1` belongs 44.6%; to `CC(C)N1CCC2(CC1)N=C(c1ccc3c(c1)OCO3)CC(c1cc(Cl)ccc1O)N2` (configuration not stated), 62.8% (active).
The value for `COc1cccc(-c2nn(C)c3sc(C(=O)N4CCOCC4)cc23)c1` was 35.3%.
Consider `COc1cc(Br)cc(C=Nc2cccc(C(F)(F)F)c2)c1O`, for which the inhibition was 11.4%.
Turning to `COc1ccc(/C=C2\COc3ccccc3C2=O)cc1OC`, the inhibition is 72.8% (active).
To `c1ccc(-c2c[nH]c3[n+]2CCCCC3)cc1` belongs 26.2%; to `COc1ccc2c(c1)C1=NN(/C(C)=C/C(C)=O)C(c3ccc(F)cc3)C1CC2` (configuration not stated), 42.4%.
The value for `O=C(CCCN1C(=O)c2ccccc2C1=O)Oc1ccc(Cl)cc1` was 37.3%; that for `O=C1OC(/C=C/c2ccc(Cl)cc2)=NC/1=C/c1ccco1` was 36.4%.
Consider `COC(=O)c1ccc(Oc2ccc(S(=O)(=O)N3CCCCC3)cc2N)cc1`, for which the inhibition is 92.3% (active).
To `C=CCc1cccc(/C=N/c2nc3ccccc3n2CC)c1O` belongs 15.8%; to `CCOC(=O)c1nn(-c2ccc(C)cc2)cc1C(=O)c1ccccc1`, 46.5%.
The value for `CNC(CC(=O)c1ccc([N+](=O)[O-])cc1)C(Cl)(Cl)Cl` (configuration not stated) was 47.5%; that for `CCOC(=O)C1=NN(C(=O)c2ccc(C)cc2)C(O)(c2ccc(Cl)cc2)C1` (configuration not stated) was 45.7%.
The value for `O=C(/C=C/c1c[nH]c2ccccc12)c1ccccc1` was 80.5% (active).
Turning to `Cc1ccccc1Nc1cc(C)c2c(O)cccc2n1`, the inhibition is 65.8% (active).

(Values after PubChem BioAssay AID488841 (Sanford-Burnham Center for Chemical Genomics, 2010).)
